Experimental data: PubChem BioAssay (NCI)
The panel holds about 83,000 compounds, 20% with a hit somewhere; the sample as a whole holds those more often.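 Values shown are percent growth following 48 h exposure of cells in 96-well plates to a single concentration of compound; below 10 was considered active.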 Activity calls are given as the source filed them.

Key:
Test in all cases: NCI-60 one-dose screen, 48 h (100 = growth as untreated, 0 = no growth, -100 = all killed)
Settings in all cases: 10 µM unless noted
SK-MEL-2 melanoma = test system: SK-MEL-2 melanoma
EKVX NSCLC = test system: EKVX NSCLC
SN12C renal = test system: SN12C renal
UO-31 renal = test system: UO-31 renal
TK-10 renal = test system: TK-10 renal
ACHN renal = test system: ACHN renal
CAKI-1 renal = test system: CAKI-1 renal
A498 renal = test system: A498 renal
CCRF-CEM leukemia = test system: CCRF-CEM leukemia
MOLT-4 leukemia = test system: MOLT-4 leukemia

Measured: growth

CCN(CC)CCCN1C(=O)c2c(c(C)c3c(oc4ccc(OC)cc43)c2C)C1=O
inactive: SK-MEL-2 melanoma 108% | EKVX NSCLC 105% | SN12C renal 100% | UO-31 renal 64.5% | TK-10 renal 110% | ACHN renal 42.8% | CAKI-1 renal 92.6% | A498 renal 99.1% | CCRF-CEM leukemia 93.9% | MOLT-4 leukemia 96.4%

COc1ccc(NC(=O)Nc2ccc(OCCCCCC(=O)NO)cc2)cc1
inactive: SK-MEL-2 melanoma 79.9% | EKVX NSCLC 121% | SN12C renal 97% | UO-31 renal 87.4% | TK-10 renal 89.3% | ACHN renal 107% | CAKI-1 renal 93.5% | A498 renal 85.2% | CCRF-CEM leukemia 85.6% | MOLT-4 leukemia 85.6%

CCOc1ccc(-n2nc(C(=O)NCc3ccccc3OC)nc2-c2cc(OC)c(OC)c(OC)c2)cc1
inactive: SK-MEL-2 melanoma 41.5% | EKVX NSCLC 41.3% | SN12C renal 39.7% | TK-10 renal 46.5% | ACHN renal 19.6% | CAKI-1 renal 25.9% | A498 renal 30% | CCRF-CEM leukemia 39.7%
active: UO-31 renal -2.66% | MOLT-4 leukemia 0.381%

CC1(C)[C@@H](O[C@@H]2OC[C@@H](O[C@@H]3O[C@H](CO)[C@@H](O)[C@H](O)[C@H]3O[C@@H]3OC[C@@H](O)[C@H](O)[C@H]3O)[C@H](O)[C@H]2O[C@@H]2O[C@H](CO)[C@@H](O)[C@H](O)[C@H]2O)CC[C@]2(C)[C@H]3CC[C@]45OC[C@@]6(CC[C@](C)(C=O)C[C@H]64)[C@H](O)C[C@@]5(C)[C@]3(C)CC[C@@H]12
active: SK-MEL-2 melanoma -90.2% | EKVX NSCLC -65.4% | SN12C renal -72.6% | UO-31 renal -88.7% | TK-10 renal -92.2% | ACHN renal -93.7% | CAKI-1 renal -91.5% | A498 renal -89.9% | CCRF-CEM leukemia -40.9% | MOLT-4 leukemia -53.5%

CC1=CC(c2ccco2)=C2C(N)=NNC2N1 (stereo not given)
inactive: SK-MEL-2 melanoma 108% | EKVX NSCLC 96.9% | SN12C renal 89.9% | UO-31 renal 80.9% | TK-10 renal 111% | ACHN renal 90.8% | CAKI-1 renal 82.6% | A498 renal 86.3% | CCRF-CEM leukemia 101% | MOLT-4 leukemia 103%

Clc1ccc(-c2cc(-c3ccccc3)nc(NCCNc3ccnc4cc(Cl)ccc34)n2)cc1
active: SN12C renal -48% | CAKI-1 renal 5.52% | CCRF-CEM leukemia -2.14% | MOLT-4 leukemia -1.52%
inactive: SK-MEL-2 melanoma 78.8% | EKVX NSCLC 88.4% | UO-31 renal 36.4% | TK-10 renal 106% | ACHN renal 10.1% | A498 renal 53.3%

C=CN(C(=O)N1CCN(c2cc3c(cc2F)c(=O)c(C(=O)O)cn3C2CC2)CC1)c1nc(-c2ccc(OC)cc2)cs1
inactive: SK-MEL-2 melanoma 18.4% | EKVX NSCLC 23.7% | SN12C renal 11.3% | UO-31 renal 15.5% | TK-10 renal 42.8% | ACHN renal 23.6% | CAKI-1 renal 17.3% | MOLT-4 leukemia 18%
active: A498 renal 8.44% | CCRF-CEM leukemia 8.17%

CCOC(=O)c1[nH]c2c(c1C)-c1[nH]c(=O)c(S(=O)(=O)c3ccccc3)cc1SC2
inactive: SK-MEL-2 melanoma 56.4% [100 µM] | SN12C renal 59.5% [100 µM] | UO-31 renal 54.2% [100 µM] | TK-10 renal 13.1% [100 µM] | ACHN renal 20.9% [100 µM] | CAKI-1 renal 16.2% [100 µM] | A498 renal 21.4% [100 µM] | CCRF-CEM leukemia 52.1% [100 µM] | MOLT-4 leukemia 57.3% [100 µM]
active: EKVX NSCLC 8.42% [100 µM]

Nc1[nH]c(=S)nc2oc(-c3ccccc3)c(-c3ccccc3)c12
inactive: SK-MEL-2 melanoma 101% | EKVX NSCLC 98% | SN12C renal 97.5% | UO-31 renal 86.9% | TK-10 renal 114% | ACHN renal 101% | CAKI-1 renal 109% | A498 renal 90.8% | CCRF-CEM leukemia 119% | MOLT-4 leukemia 107%

O=C1/C(=C2\SC(=S)N(C3CC3)C2=O)SC(=S)N1C1CC1
inactive: SK-MEL-2 melanoma 102% | EKVX NSCLC 95.9% | SN12C renal 92.5% | UO-31 renal 77.4% | TK-10 renal 108% | ACHN renal 97% | CAKI-1 renal 91.3% | A498 renal 106% | CCRF-CEM leukemia 105% | MOLT-4 leukemia 103%

O=C(O)c1ccc(-c2ccc(/C=N/Nc3nc(Nc4ccccc4)nc(N4CCCCC4)n3)o2)cc1
inactive: SK-MEL-2 melanoma 68.5% | EKVX NSCLC 78.8% | SN12C renal 66.8% | UO-31 renal 44.4% | TK-10 renal 41.8% | ACHN renal 73.3% | A498 renal 72.8% | CCRF-CEM leukemia 62.8% | MOLT-4 leukemia 79.9%
active: CAKI-1 renal -5.95%

N[C@H]1CCC[C@@H]1NCCCCN1C(=O)c2cccc3cc([N+](=O)[O-])cc(c23)C1=O
active: CCRF-CEM leukemia 2.24% | MOLT-4 leukemia 0.264%
inactive: SK-MEL-2 melanoma 84.2% | EKVX NSCLC 73.2% | SN12C renal 29.7% | UO-31 renal 66% | TK-10 renal 44.5% | ACHN renal 22.4% | CAKI-1 renal 94.3% | A498 renal 62.6%

CCN1CCN(CCNc2nccc(-c3c(-c4ccc(F)c(OC)c4)nc4sccn34)n2)S1(=O)=O
inactive: SK-MEL-2 melanoma 37.7% | EKVX NSCLC 88.5% | SN12C renal 70.8% | UO-31 renal 86.9% | TK-10 renal 118% | ACHN renal 59.6% | CAKI-1 renal 77.5% | A498 renal 102% | CCRF-CEM leukemia 59.5% | MOLT-4 leukemia 81.8%
